# PubChem BioAssay AID936 (University of Pittsburgh Molecular Library Screening Center, 2007)
# A number with no mark means an inactive call. No rule for the calls is given here.
# Experiment: redox cycling hydrogen peroxide generation, dose response, artefact control for Plk1 PBD inhibitor project, biochemical, 1 mM DTT (AID 936)
# Conditions: Redox cycling H2O2 generation, cell-free
row,SMILES,EC50
1,O=C(O)COc1ccc(Br)cc1/C=N/O,> 50 µM
2,CCC(Sc1nc2n[nH]c(C)c2c(=N)n1-c1cccc(Cl)c1)C(=O)NCCOC (stereo not drawn),> 50 µM
3,O=C1C(C2=C(O)c3ccccc3C2=O)=Nc2ccccc21,> 50 µM
